Assay results from PubChem BioAssay AID1159580 (chemical genetic matrix, 2015).
Among all 5,500 compounds or so, about 2,000 (36%) were called active. About 18% were inconclusive and are not listed. No stated cut-off is given here; in the data, active means normalized growth mostly below about 0.91 (no sharp cut-off); inconclusive means no clear call, values can overlap the other calls; inactive means mostly above about 0.92. Some of the results follow.

Test: chemical genetic growth profiling, strain panel (AID 1159580);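 further: tested at 20 µM; growth read once vehicle control cultures reached saturation at 30 °C; 1 = growth at the plate median or of vehicle wells; lower values mean less growth of the strain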
Conditions: growth OD

Measured: normalized growth

CC(C)[C@@H]1CC[C@@H](C)CC1=O
inactive: S. cerevisiae deletion strains, locus YJR066W, strain TOR1, hits give low values 0.94 | S. cerevisiae deletion strains, locus YJR075W, strain HOC1, hits give low values 1.02 | S. cerevisiae deletion strains, locus YKL009W, strain mrt4, hits give low values 1.01 | S. cerevisiae deletion strains, locus YKL068W, hits give low values 1.02 | S. cerevisiae deletion strains, locus YKL085W, strain MDH1 (second series), hits give low values 0.999 | S. cerevisiae deletion strains, locus YKL085W, strain MDH1, hits give low values 0.999 | S. cerevisiae deletion strains, locus YKL160W, strain elf1, hits give low values 0.981 | S. cerevisiae deletion strains, locus YKR001C, strain vps1, hits give low values 0.991 | S. cerevisiae deletion strains, locus YKR026C, strain gcn3, hits give low values 0.984 | S. cerevisiae deletion strains, locus YKR091W, strain srl3, hits give low values 0.991 | S. cerevisiae deletion strains, locus YLL001W, strain dnm1, hits give low values 0.98 | S. cerevisiae deletion strains, locus YLL026W, hits give low values 0.985 | S. cerevisiae deletion strains, locus YLL041C, strain sdh2, hits give low values 0.991 | S. cerevisiae deletion strains, locus YLR027C, strain aat2, hits give low values 0.979 | S. cerevisiae deletion strains, locus YLR039C, strain RIC1, hits give low values 1.09 | S. cerevisiae deletion strains, locus YLR058C, strain SHM2, hits give low values 1.02 | S. cerevisiae deletion strains, locus YLR102C, strain apc9, hits give low values 0.997 | S. cerevisiae deletion strains, locus YLR113W, strain HOG1, hits give low values 0.967 | S. cerevisiae deletion strains, locus YLR221C, strain rsa3, hits give low values 1.01 | S. cerevisiae deletion strains, locus YLR258W, strain gsy2, hits give low values 0.996 | S. cerevisiae deletion strains, locus YLR262C, strain YPT6 (second series), hits give low values 0.979 | S. cerevisiae deletion strains, locus YLR262C, strain YPT6, hits give low values 1.14 | S. cerevisiae deletion strains, locus YLR268W, strain sec22, hits give low values 1.02 | S. cerevisiae deletion strains, locus YLR320W, strain mms22, hits give low values 1.01 | S. cerevisiae deletion strains, locus YLR330W, strain CHS5, hits give low values 1.01 | S. cerevisiae deletion strains, locus YLR342W, strain FKS1 (second series), hits give low values 1.03 | S. cerevisiae deletion strains, locus YLR342W, strain FKS1, hits give low values 0.995 | S. cerevisiae deletion strains, locus YLR357W, strain rsc2, hits give low values 0.998 | S. cerevisiae deletion strains, locus YLR370C, strain arc18, hits give low values 0.983 | S. cerevisiae deletion strains, locus YLR371W, strain rom2, hits give low values 1 | S. cerevisiae deletion strains, locus YLR384C, strain iki3, hits give low values 1.01 | S. cerevisiae deletion strains, locus YLR418C, strain cdc73, hits give low values 1.01 | S. cerevisiae deletion strains, locus YML016C, strain PPZ1, hits give low values 1.01 | S. cerevisiae deletion strains, locus YML032C, strain rad52, hits give low values 1.01 | S. cerevisiae deletion strains, locus YML120C, strain ndi1, hits give low values 0.982 | S. cerevisiae deletion strains, locus YML124C, strain tub3, hits give low values 0.999 | S. cerevisiae deletion strains, locus YMR058W, strain fet3, hits give low values 0.989 | S. cerevisiae deletion strains, locus YMR078C, strain ctf18, hits give low values 1 | S. cerevisiae deletion strains, locus YMR125W, strain sto1, hits give low values 0.965 | S. cerevisiae deletion strains, locus YMR129W, hits give low values 1 | S. cerevisiae deletion strains, locus YMR205C, strain PFK2, hits give low values 1 | S. cerevisiae deletion strains, locus YMR223W, strain ubp8, hits give low values 1 | S. cerevisiae deletion strains, locus YMR231W, strain pep5, hits give low values 1 | S. cerevisiae deletion strains, locus YMR263W, strain SAP30, hits give low values 1.02 | S. cerevisiae deletion strains, locus YMR307W, strain GAS1, hits give low values 1.02 | S. cerevisiae deletion strains, locus YNL067W, strain RPL9B, hits give low values 1.03 | S. cerevisiae deletion strains, locus YNL071W, strain lat1, hits give low values 0.991 | S. cerevisiae deletion strains, locus YNL128W, strain TEP1, hits give low values 1.02 | S. cerevisiae deletion strains, locus YNL153C, strain GIM3, hits give low values 1.03 | S. cerevisiae deletion strains, locus YNL183C, strain NPR1, hits give low values 0.935 | S. cerevisiae deletion strains, locus YNL209W, strain ssb2, hits give low values 1 | S. cerevisiae deletion strains, locus YNL233W, strain BNI4, hits give low values 1.04 | S. cerevisiae deletion strains, locus YNL248C, strain rpa49, hits give low values 0.997 | S. cerevisiae deletion strains, locus YNL250W, strain rad50, hits give low values 1 | S. cerevisiae deletion strains, locus YNL271C, strain bni1, hits give low values 1 | S. cerevisiae deletion strains, locus YNL298W, strain CLA4, hits give low values 0.999 | S. cerevisiae deletion strains, locus YNL307C, strain MCK1, hits give low values 1.01 | S. cerevisiae deletion strains, locus YNL322C, strain KRE1 (second series), hits give low values 0.995 | S. cerevisiae deletion strains, locus YNL322C, strain KRE1, hits give low values 1.01 | S. cerevisiae deletion strains, locus YNR049C, strain mso1, hits give low values 1 | S. cerevisiae deletion strains, locus YNR052C, strain pop2, hits give low values 0.991 | S. cerevisiae deletion strains, locus YOL006C, strain TOP1, hits give low values 1.06 | S. cerevisiae deletion strains, locus YOL012C, strain htz1 0.896 | S. cerevisiae deletion strains, locus YOL147C, strain pex11, hits give low values 1.01 | S. cerevisiae deletion strains, locus YOR001W, strain rrp6, hits give low values 1.01 | S. cerevisiae deletion strains, locus YOR061W, strain CKA2, hits give low values 1.01 | S. cerevisiae deletion strains, locus YOR069W, strain VPS5, hits give low values 0.999 | S. cerevisiae deletion strains, locus YOR070C, strain gyp1, hits give low values 0.996 | S. cerevisiae deletion strains, locus YOR080W, strain dia2, hits give low values 0.99 | S. cerevisiae deletion strains, locus YOR083W, strain WHI5, hits give low values 0.965 | S. cerevisiae deletion strains, locus YOR106W, strain vam3, hits give low values 0.98 | S. cerevisiae deletion strains, locus YOR136W, strain idh2, hits give low values 0.987 | S. cerevisiae deletion strains, locus YOR144C, strain elg1, hits give low values 1 | S. cerevisiae deletion strains, locus YOR184W, strain ser1, hits give low values 1.02 | S. cerevisiae deletion strains, locus YOR231W, strain MKK1, hits give low values 0.955 | S. cerevisiae deletion strains, locus YOR265W, strain rbl2, hits give low values 0.989 | S. cerevisiae deletion strains, locus YOR270C, strain vph1, hits give low values 1.01 | S. cerevisiae deletion strains, locus YOR290C, strain snf2, hits give low values 0.954 | S. cerevisiae deletion strains, locus YOR316C, strain cot1, hits give low values 1.01 | S. cerevisiae deletion strains, locus YPL051W, strain arl3, hits give low values 0.998 | S. cerevisiae deletion strains, locus YPL055C, strain LGE1, hits give low values 1.02 | S. cerevisiae deletion strains, locus YPL078C, strain atp4, hits give low values 0.969 | S. cerevisiae deletion strains, locus YPL106C, strain sse1, hits give low values 0.967 | S. cerevisiae deletion strains, locus YPL240C, strain hsp82, hits give low values 0.996 | S. cerevisiae deletion strains, locus YPL241C, strain CIN2, hits give low values 1.01 | S. cerevisiae deletion strains, locus YPL256C, strain CLN2, hits give low values 0.96 | S. cerevisiae deletion strains, locus YPR119W, strain clb2, hits give low values 1 | S. cerevisiae deletion strains, locus YPR141C, strain kar3, hits give low values 0.991 | S. cerevisiae deletion strains, locus YPR163C, strain tif3, hits give low values 1.01 | S. cerevisiae deletion strains, locus YPR167C, strain met16, hits give low values 0.992 | S. cerevisiae deletion strains, strain wtn01, hits give low values 0.992 | S. cerevisiae strains, strain wild type, hits give low values 1.01
